From PubChem
Tg IFNy HTS – T. gondii growth inhibition with IFN-gamma, primary screen, cell-based | Toxoplasma gondii growth in IFN-gamma-treated host cells; stronger effect = lower value | activity change, negative = inhibition, % (no concentration beside the values) | 3.8% of 69,000 active | AID 1259416, 2018; in the data active = activity change below about -70%, passing the limit was not always enough;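 note: host cells are HeLa cells infected with Toxoplasma gondii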
Hits are given with their value; . = inactive. Only a selection was taken, and hits are over-represented in it overall.

SMILES	Tg IFNy HTS
Cc1ccccc1-c1nc(Cn2c(=O)cc(C(=O)N3CCCCC3)c3ccccc32)c(C)o1	.
CCCNC(=O)N(C)C[C@H]1Oc2cc(C#C[C@@H](C)O)ccc2S(=O)(=O)N([C@@H](C)CO)C[C@@H]1C	.
O=C(CN(Cc1ccco1)C(=O)CCn1ncc2ccccc21)NC1CCCC1	.
Cc1c(C(=O)O)cnc2nc(C(F)(F)F)nn12	.
COC(=O)c1c(NCCc2cccs2)c2cccc(Cl)c2[nH]c1=O	-86
Cc1cccc(Nc2nc(C(=O)NC3CCCCCCC3)nc3ccccc23)c1	-83
O=C(Cn1c(=O)ccc2cc(S(=O)(=O)N3CCCC3)ccc21)N1CCN(C(=O)c2ccco2)CC1	.
Clc1ccc2nc(C3CCN(CC4COc5ccccc5O4)CC3)[nH]c2c1 (configuration not stated)	.
CCOc1ccc(C(=O)Nc2ccc3c(c2)CCC(=O)N3CC(C)C)cc1	-82
CC(C)c1nccn1C(C)C(=O)NCCc1c[nH]c2ccccc12 (configuration not stated)	.
Cc1ccc(-c2nc(CNS(=O)(=O)c3ccc(C(C)C)cc3)c(C)o2)cc1	-104.7
Fc1cccc(CNc2c3c(nc4cc(-c5cccc(Cl)c5)nn24)CCC3)c1	-90
COc1ccc(CCNC(=O)c2nc(-c3cccc(F)c3)n3c2CCCCC3)cc1OC	-115
Cc1nc2c(nc(SCc3nc(-c4ccc(OC(C)C)cc4)oc3C)n2C)c(=O)[nH]1	.
Cc1ccc(Cl)cc1NC(=O)Nc1ccc(-c2nc(-c3ccccc3)co2)cc1	.
CCN(C(=O)c1ccc(=O)n(C)c1)C(C)Cc1ccc(OC)cc1 (configuration not stated)	.
CCc1nc(SCC(=O)NCc2sc(C)nc2CC)n[nH]1	.
COc1ccc(C(=O)N2CCc3c([nH]c4ccccc34)C2c2ccc(SC)cc2)cc1OC (configuration not stated)	.
Cc1c(CN2CCCC2c2ccccn2)[nH]c2ccc(F)cc12 (configuration not stated)	.
Cc1nnsc1CN(C)C(=O)c1ncn[nH]1	.
Cc1cccnc1C(C)NC(=O)CSc1nc2ccccc2c(=O)[nH]1 (configuration not stated)	.
CCOC1(C)C(=O)c2ccc(C(C)C)cc2N1Nc1cc(C(C)C)ccc1C(=O)CC (configuration not stated)	.
CC(=O)Nc1ccc(C(=O)N2CCCCC2c2cc(-c3ccc(F)cc3)cc(C)n2)cc1 (configuration not stated)	.
Cc1nonc1CN(C)Cc1cnn(-c2ccc(F)cc2)c1	.
CN(C)C(=O)Cc1nnc2n1CCN(Cc1cnn(C)c1)C2	.
SMILES	Tg IFNy HTS
COc1ccc(CN2CC3(CCC2=O)CCN(CC2CC2)CC3)cc1	.
S=c1[nH]cc(-c2ccc(Br)cc2)[nH]1	-97.0
CN1CCOCC2(CCCN(C(=O)Cc3cccs3)C2)C1 (configuration not stated)	.
Cc1cccc(OCC2CCCN(c3ccc(-c4nccn4C)nn3)C2)c1 (configuration not stated)	.
Cc1nc(-c2ccc(Cl)cc2)sc1CCNC(=O)COc1ccccc1F	.
Cc1cc(C)n(Cc2nc(-c3ccc(NC(=O)CC(C)(C)C)cc3)oc2C)n1	.
Cc1n[nH]c(C)c1CN1CCn2nc(C(=O)NCc3ccccn3)cc2C1	.
COc1ccc(NC(=O)C(=O)NCCc2csc(-c3ccc(F)cc3)n2)cc1OC	.
CO[C@H]1COC[C@@H]1n1cnc(-c2ccccc2)c1-c1ccc2occc2c1	-78
O=C(CCC1Nc2c3ccccc3nc(=S)n2C1=O)N1CCN(c2ccc([N+](=O)[O-])cc2)CC1 (configuration not stated)	.
O=C(O)C1CCN(C(=O)CCN2CCCCCCC2)CC1	.
COc1ccc(C(=O)NCCc2sc(-c3ccc(Cl)cc3)nc2C)c(OC)c1	.
COCCN1CCN(Cc2c(C)noc2C)Cc2ccc(C)nc21	.
O=C(CSc1nnc(-c2ccco2)o1)N1c2ccccc2Sc2ccc(Cl)cc21	.
CCCn1c(=O)c(C(=O)NCCN(CC)CC)c(O)c2ccccc21	.
CCCN1CCN(c2ncnc3c(-c4ccc(OC)cc4)nsc23)CC1	.
Cc1nc(-c2cc(S(=O)(=O)N3CCC(Cc4ccccc4)CC3)c(C)s2)sc1C	.
Cc1cccc(-c2cn[nH]c2C2CCN(C(=O)c3noc(C)c3CO)CC2)c1	.
CCN1CC[C@@H]2Oc3ccccc3S(=O)(=O)N(CC3CC3)[C@@H]2CC1	.
CCc1ccc(S(=O)(=O)N2Cc3c(CN4CCCCC4)nn(C)c3C2)cc1	.
CCOc1nc(Nc2ccc(C(C)C)cc2)nc(NC2CCCCC2)n1	-87
Cc1ccc(C2(C(=O)N3CCCC(N(C)C)CC3)CC2)cc1 (configuration not stated)	.
COc1cc(NC(=O)c2nc(-c3cccc(F)c3)n3c2CCCCC3)cc(OC)c1OC	-105
COc1cccc2c(=O)c(C(=O)NCc3cccnc3)c[nH]c12	.
CC(C)C(=O)C1Cc2nc(-c3ccccc3)sc2N1CC1CC1 (configuration not stated)	.
SMILES	Tg IFNy HTS
Cc1cc2nnc(-c3ccc(C(F)(F)F)cc3)n2[nH]1	.
CSc1sc(NC(=O)Nc2ccc(Cl)cc2)cc1S(=O)(=O)C(C)C	-84
CNC(=O)[C@@H]1CC2CN(S(=O)(=O)c3ccc(OC)cc3)CC2N1C (some centres not stated)	.
COc1ccccc1OCC(=O)NCCc1sc(-c2ccc(F)cc2)nc1C	.
CCCNC(=O)c1cc(-c2cnc(N(C)C)nc2)cn1CC1CC1	.
C=CCOc1ccc2c(=O)cc(C(=O)OCC)oc2c1CCC	.
COc1ccc(-c2nc(C)c(CCNS(=O)(=O)c3ccc(OC)cc3)s2)cc1	.
Cc1c(C)c2c(c(C)c1O)CCC(C)(C(=O)N1CCC(O)(CO)CC1)O2 (configuration not stated)	.
COc1cc(CNC(=O)C2(C)CCN(C(=O)c3ccc4c(c3)OCO4)CC2)cc(OC)c1	.
Cc1ccccc1-n1nc(C)c2c1CC(C)(C)CC2=O	.
Cc1ccc(NC(C)(C)C(=O)N[C@@H]2CC[C@@H](N)C2)cc1	.
CO[C@H]1CN(C)C(=O)c2cc(NC(=O)c3ccc(Oc4ccccc4)cc3)ccc2OC[C@H](C)NC[C@H]1C	-98
CSc1sc(C(=O)N2CCc3ccccc32)cc1S(=O)(=O)C(C)C	.
Cc1cnc2c(C(=O)Nc3cccc(CCc4ccncc4)c3)cnn2c1	.
COc1ccc(C2CCCN2C(=O)Cn2nc(C(F)(F)F)c3c2CCCC3)cc1 (configuration not stated)	.
CC1CC1C(=O)N1C[C@H]2CCCC(N(C)Cc3cccnc3)[C@@H]2C1 (some centres not stated)	.
COc1cccc(S(=O)(=O)Nc2ccc3c(c2)C(=O)N(C)C[C@H](OC)[C@@H](C)CN(Cc2ccccc2F)[C@H](C)CO3)c1	.
CC(C)Oc1ccc(NC(=O)c2nc3c(n2C(C)C)CCN(C(=O)c2ccccc2)C3)cc1	-89.1
O=C(Nc1cnc2n1CCCC2)c1ccc(-c2cn(-c3ccccc3)cn2)cc1	.
O=C(N/N=C/c1ccccc1O)c1ccccc1O	-83
CN(C)C(=O)Nc1cccc(-c2ccc(N(C)C)cc2)c1	.
